According to PubChem BioAssay (NCI):
The panel holds about 79,000 compounds, 15% with a hit somewhere; the sample as a whole holds those more often. Activity calls are given as the source filed them. No stated cut-off is given here; in the data, active means growth inhibition above about 70%; inactive means the rest.

assay: NCI Yeast Anticancer Drug Screen. Data for the mlh1 rad18 strain (AID 175); settings: S. cerevisiae mlh1 rad18 strain growth inhibition; at 5.0 µM (retest, dose inferred, filed as 0.5); active compounds read high
Method in brief: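 Test agents were incubated with a yeast strain of defined genotype (DNA damage repair defect). Inhibition of growth was derived by comparison with vehicle-exposed cultures.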

Row | Structure (SMILES) | growth inhibition
1 | Clc1ccc(-c2nc3ccc(Cl)cc3[nH]2)cc1 | -38% (inactive)
2 | O=C1c2ccccc2NC(=O)C2C1C(c1ccccc1)CC2(O)c1ccccc1 (stereo not given) | 21% (inactive)
3 | COc1ccc(CC2C(=O)NC(C)C(=O)N(C)C3Cc4ccc(cc4)Oc4cc(ccc4O)CC(C(=O)NC(C)C(=O)NC(C)C(=O)N2C)N(C)C3=O)cc1 (stereo not given) | -1% (inactive)
4 | O=C1c2cccnc2-c2nccc3c2c1nc1cc(Br)ccc13 | 58% (inactive)
5 | CCN(C(=O)O)c1ccc(/C=C/c2ccnc3ccccc23)cc1 | -7% (inactive)
6 | O=C(/C=C/c1cccc(Cl)c1)c1ccccc1 | 10% (inactive)
7 | O.O.O=C(O)C(O)C(O)C(OC1OC(CO)C(O)C(O)C1O)C(O)CO.O=C(O)C(O)C(O)C(OC1OC(CO)C(O)C(O)C1O)C(O)CO.[NH-]C1CCCCC1[NH-].[Pt+2] (stereo not given) | -6% (inactive)
8 | O=C(N=c1sc2ccccc2s1)N=c1sc2ccccc2s1 | -20% (inactive)
9 | Cc1ccsc1/C=N/Nc1ccc2ccccc2n1 | 25% (inactive)
10 | CC(C)(C)C1=NC(=S)SC2=NC(=O)C3(NN21)c1ccccc1-c1ccccc13 | 6% (inactive)
11 | COC(=O)c1ccc(OC)cc1 | 3% (inactive)
12 | Cc1ccc(/C=C2\CN(C)CC3=C2NC(=S)NC3c2ccc(C)cc2)cc1 (stereo not given) | 26% (inactive)
13 | O=C1NC(=O)/C(=C/C=C/c2ccccc2)S1 | 26% (inactive)
14 | Nc1ccc(Cc2ccc(N)cc2[N+](=O)[O-])c([N+](=O)[O-])c1 | -6% (inactive)
15 | COc1ccccc1/C=C\C(=O)c1ccccc1 | 2% (inactive)
16 | NNC(=S)NN/C=C(\C=Nc1ccccc1)[N+](=O)[O-] | -20% (inactive)
17 | CCCCCCCCCCCCCCCCCO | -9% (inactive)
18 | COc1cc(C(c2cc3c(cc2O)OCO3)N2CCOCC2)cc(OC)c1OC (stereo not given) | -4% (inactive)
19 | O=C1OCc2cccc3cccc1c23 | 5% (inactive)
20 | CSC(=S)NNC(C)c1nccc2ccccc12 (stereo not given) | 2% (inactive)

Row | Structure (SMILES) | growth inhibition
21 | N#Cc1c(Cl)nc2ccccc2c1N=[N+]=[N-] | -18% (inactive)
22 | CC(C)(C)CC(C)(C)c1ccc(OCCSC(=N)N)cc1 | 99% (active)
23 | COC1CCC(O)C(CO)O1 (stereo not given) | 99% (active)
24 | CC(=O)N(C1=C(Cl)C(=O)c2ccccc2C1=O)c1ccc(Cl)cc1 | 99% (active)
25 | Cc1nc(N2N=C(c3ccc(Cl)cc3)CCC2=O)sc1[N+](=O)[O-] | -12% (inactive)
26 | Cn1c2c(c3ccccc31)CCN1C[C@@H]3CCCC[C@H]3C[C@@H]21 | 0% (inactive)
27 | Cn1cc(NC(=O)Nc2cc(C(=O)Nc3cc(C(=O)Nc4ccc5cc(S(=O)(=O)O)cc(S(=O)(=O)O)c5c4)n(C)c3)n(C)c2)cc1C(=O)Nc1cc(C(=O)Nc2ccc3cc(S(=O)(=O)O)cc(S(=O)(=O)O)c3c2)n(C)c1 | 76% (active)
28 | CC(=O)Oc1c(Cl)cc(Cl)cc1C(c1cc(Cl)cc(Cl)c1OC(C)=O)C(Cl)(Cl)Cl | -2% (inactive)
29 | CCCCCc1ccc2cc(C(=O)O)[nH]c2c1 | 3% (inactive)
30 | C/C(=N/O)c1cc([N+](=O)[O-])c(O)cc1O | -16% (inactive)
31 | CCOC(=O)CNC(=O)Sc1ccc(C(C)(C)C)cc1C | 29% (inactive)
32 | S=C(N/N=C1\C=Cc2ccccc2C1)N/N=C1\C=Cc2ccccc2C1 | 18% (inactive)
33 | Cc1cccc(Nc2c3c(nc4ccccc24)CCCCC3)c1 | -5% (inactive)
34 | Cc1ccc(NS(=O)(=O)c2ccc(C)cc2)cc1 | -4% (inactive)
35 | CCOC(=O)C(=CNC(=S)Nc1c(CC)cccc1C(C)(C)C)C(=O)OCC | -11% (inactive)
36 | COC1/C=C/OC2(C)Oc3c(C)c(OC(C)=O)c4c(c3C2=O)C(=O)C=C(NC(=O)/C(C)=C\C=C\C(C)C(O)C(C)C(O)C(C)C(OC(C)=O)C1C)C4=O (stereo not given) | 5% (inactive)
37 | O=C(O)c1ccc(/C=C2\COc3ccccc3C2=O)cc1 | 4% (inactive)
38 | Cc1c2c(c(C)c3ccncc13)S(=O)(=O)c1ccccc1-2 | 75% (active)
39 | Oc1c(Cl)cc(Cl)c2cccnc12 | 43% (inactive)
40 | Cc1ccc(S(=O)(=O)Nc2ccc3c(c2)C(=O)c2ccccc2-3)cc1 | 17% (inactive)

same assay, conditions: S. cerevisiae mlh1 rad18 strain growth inhibition; at 50.0 µM (retest, dose inferred, filed as 5.0); active compounds read high

Row | Structure (SMILES) | growth inhibition
41 | Clc1ccc(-c2nc3ccc(Cl)cc3[nH]2)cc1 | 54% (inactive)
42 | O=C1c2ccccc2NC(=O)C2C1C(c1ccccc1)CC2(O)c1ccccc1 (stereo not given) | 86% (active)
43 | COc1ccc(CC2C(=O)NC(C)C(=O)N(C)C3Cc4ccc(cc4)Oc4cc(ccc4O)CC(C(=O)NC(C)C(=O)NC(C)C(=O)N2C)N(C)C3=O)cc1 (stereo not given) | 77% (active)
44 | O=C1c2cccnc2-c2nccc3c2c1nc1cc(Br)ccc13 | 98% (active)
45 | CCN(C(=O)O)c1ccc(/C=C/c2ccnc3ccccc23)cc1 | 91% (active)
46 | O=C(/C=C/c1cccc(Cl)c1)c1ccccc1 | 96% (active)
47 | O.O.O=C(O)C(O)C(O)C(OC1OC(CO)C(O)C(O)C1O)C(O)CO.O=C(O)C(O)C(O)C(OC1OC(CO)C(O)C(O)C1O)C(O)CO.[NH-]C1CCCCC1[NH-].[Pt+2] (stereo not given) | 32% (inactive)
48 | O=C(N=c1sc2ccccc2s1)N=c1sc2ccccc2s1 | 10% (inactive)
49 | Cc1ccsc1/C=N/Nc1ccc2ccccc2n1 | 84% (active)
50 | CC(C)(C)C1=NC(=S)SC2=NC(=O)C3(NN21)c1ccccc1-c1ccccc13 | 77% (active)
51 | COC(=O)c1ccc(OC)cc1 | -3% (inactive)
52 | Cc1ccc(/C=C2\CN(C)CC3=C2NC(=S)NC3c2ccc(C)cc2)cc1 (stereo not given) | 48% (inactive)
53 | O=C1NC(=O)/C(=C/C=C/c2ccccc2)S1 | 94% (active)
54 | Nc1ccc(Cc2ccc(N)cc2[N+](=O)[O-])c([N+](=O)[O-])c1 | -2% (inactive)
55 | COc1ccccc1/C=C\C(=O)c1ccccc1 | 98% (active)
56 | NNC(=S)NN/C=C(\C=Nc1ccccc1)[N+](=O)[O-] | 86% (active)
57 | CCCCCCCCCCCCCCCCCO | -3% (inactive)
58 | COc1cc(C(c2cc3c(cc2O)OCO3)N2CCOCC2)cc(OC)c1OC (stereo not given) | 21% (inactive)
59 | O=C1OCc2cccc3cccc1c23 | 36% (inactive)
60 | CSC(=S)NNC(C)c1nccc2ccccc12 (stereo not given) | 97% (active)

Row | Structure (SMILES) | growth inhibition
61 | N#Cc1c(Cl)nc2ccccc2c1N=[N+]=[N-] | 8% (inactive)
62 | CC(C)(C)CC(C)(C)c1ccc(OCCSC(=N)N)cc1 | 99% (active)
63 | COC1CCC(O)C(CO)O1 (stereo not given) | 99% (active)
64 | CC(=O)N(C1=C(Cl)C(=O)c2ccccc2C1=O)c1ccc(Cl)cc1 | 99% (active)
65 | Cc1nc(N2N=C(c3ccc(Cl)cc3)CCC2=O)sc1[N+](=O)[O-] | 92% (active)
66 | Cn1c2c(c3ccccc31)CCN1C[C@@H]3CCCC[C@H]3C[C@@H]21 | 25% (inactive)
67 | Cn1cc(NC(=O)Nc2cc(C(=O)Nc3cc(C(=O)Nc4ccc5cc(S(=O)(=O)O)cc(S(=O)(=O)O)c5c4)n(C)c3)n(C)c2)cc1C(=O)Nc1cc(C(=O)Nc2ccc3cc(S(=O)(=O)O)cc(S(=O)(=O)O)c3c2)n(C)c1 | 98% (active)
68 | CC(=O)Oc1c(Cl)cc(Cl)cc1C(c1cc(Cl)cc(Cl)c1OC(C)=O)C(Cl)(Cl)Cl | 23% (inactive)
69 | CCCCCc1ccc2cc(C(=O)O)[nH]c2c1 | 51% (inactive)
70 | C/C(=N/O)c1cc([N+](=O)[O-])c(O)cc1O | 80% (active)
71 | CCOC(=O)CNC(=O)Sc1ccc(C(C)(C)C)cc1C | 50% (inactive)
72 | S=C(N/N=C1\C=Cc2ccccc2C1)N/N=C1\C=Cc2ccccc2C1 | 56% (inactive)
73 | Cc1cccc(Nc2c3c(nc4ccccc24)CCCCC3)c1 | 83% (active)
74 | Cc1ccc(NS(=O)(=O)c2ccc(C)cc2)cc1 | 86% (active)
75 | CCOC(=O)C(=CNC(=S)Nc1c(CC)cccc1C(C)(C)C)C(=O)OCC | 67% (inactive)
76 | COC1/C=C/OC2(C)Oc3c(C)c(OC(C)=O)c4c(c3C2=O)C(=O)C=C(NC(=O)/C(C)=C\C=C\C(C)C(O)C(C)C(O)C(C)C(OC(C)=O)C1C)C4=O (stereo not given) | 90% (active)
77 | O=C(O)c1ccc(/C=C2\COc3ccccc3C2=O)cc1 | 91% (active)
78 | Cc1c2c(c(C)c3ccncc13)S(=O)(=O)c1ccccc1-2 | 85% (active)
79 | Oc1c(Cl)cc(Cl)c2cccnc12 | 98% (active)
80 | Cc1ccc(S(=O)(=O)Nc2ccc3c(c2)C(=O)c2ccccc2-3)cc1 | 94% (active)
